# Assay outcomes (PubChem BioAssay)
# Rows were chosen to be rich in hits. Some 5.6% of all compounds tested hit in one or more screens of this group.
# PfGluPho inh: PfG6PD (Plasmodium falciparum) enzyme inhibition; AID 504690; 350,000 tested, 0.78% active; inhibition, % at 20 µM; PfGluPho enzyme, NADPH resazurin-diaphorase fluorescence;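 active = inhibition reaching at least a set limit at 20 µM in the primary screen, cut at about 59% in these data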;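 also: 0% = DMSO wells with substrate and 100% = DMSO wells lacking glucose-6-phosphate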
# ALR inh: blocks human ALR sulfhydryl oxidase activity. P55789. inhibition, % (concentration not given with the values). purified ALR, DTT oxidation, H2O2 HRP-luminol luminescence. AID 485317. 290,000 tested, 3.8% active;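 active = mean replicate inhibition above about 79%, with every replicate also reaching it, limit read from the data; inconclusive = only one of the two criteria met; inactive = mean below limit and not every replicate reaching it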
# Target sequence (P55789 whole entry, looked up): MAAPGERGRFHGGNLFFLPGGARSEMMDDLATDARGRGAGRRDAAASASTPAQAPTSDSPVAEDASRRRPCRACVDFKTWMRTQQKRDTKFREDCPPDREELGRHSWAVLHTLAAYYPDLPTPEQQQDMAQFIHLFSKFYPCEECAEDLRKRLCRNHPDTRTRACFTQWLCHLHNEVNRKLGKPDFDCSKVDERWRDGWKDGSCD
# PHOSPHO1 inh: PHOSPHO1 (human) inhibition | Q8TCT1 | recombinant PHOSPHO1, absorbance phosphatase assay | inhibition, % at 13.3 µM | 290,000 tested, 1.1% active | AID 1565; in the data active = inhibition above about 60%
# Cardio protect: myocardial damage modulation in H9c2 cells; H9c2 cardiomyocytes, H2O2 injury protection, ATPLite, 2 h; protection from H2O2 cell death, % at 20 µM; 360,000 tested, 0.63% active; AID 588492;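 active = compounds giving at least 50% protection of heart cells from peroxide-induced death in the single-dose screen, raw or plate-pattern-corrected value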;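 also: 0% = DMSO wells with peroxide and 100% = DMSO wells without peroxide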
# PfM18AAP inh: blocks P. falciparum M18 aspartyl aminopeptidase | recombinant PfM18AAP, H-Glu-NHMec fluorogenic cleavage | inhibition, % at 7.35 µM | 290,000 tested, 1.2% active;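 active = inhibition above the campaign mean inhibition over all tested compounds plus 3 SD, cut at about 28% in these data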;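 also: 0% = plate median of test compound wells and 100% = 2 mM ZnCl2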
# Active calls of the source: *; ? = inconclusive; . = not tested or not shown.
SMILES,PfGluPho inh,ALR inh,PHOSPHO1 inh,Cardio protect,PfM18AAP inh
CNC(=O)c1csc(-c2ccc(C)cc2)n1,1.5,98.7*,32.3,2.8,-13.0
Cc1cc(C)c(S(=O)(=O)NCc2nc3nc(C)cc(C)n3n2)c(C)c1,-10.5,-15.6,33.4,3.6,-6.7
Cc1cc(NC(CC(C)C)C(=O)O)nc(Cc2ccccc2)n1 (stereo not given),-0.4,-10.6,3.4,5.2,0.3
O=C(O)CSc1nnc(CSc2nc3ccccc3s2)n1-c1ccccc1,-0.2,13.1,-49.4,3.0,0.7
Oc1ccc(Cl)cc1CNCC1CCCCC1,-5.0,.,.,-9.6,.
Cc1cccc(NC(=O)NNC(=O)c2ccc3ccccc3c2O)c1,-19.6,1.0,7.5,7.0,27.5
COc1ccc(C(=O)NNC(=O)c2ccc3ccccc3c2O)cc1,-28.1,-0.2,.,27.3,18.1
CC(=O)c1ccc(NCC(=O)N2CCN(c3ccccc3)CC2)cc1,-1.9,5.7,97.6*,10.3,11.8
Cc1nnc(SCC(=O)Nc2nccs2)n(N)c1=O,1.9,23.7,32.2,10.3,3.9
CC(Nc1nc(-c2ccc3c(c2)NC(=O)CO3)cs1)c1ccccc1 (stereo not given),21.8,98.3*,27.5,-12.3,4.0
Cc1ccc2c(c1)Oc1ccc(NC(=O)CCl)cc1C(=O)N2,-14.7,93.3*,-19.6,-1.5,-9.7
CCCOc1ccc2nc(C)c(CCC)c(SC(=N)N)c2c1,20.1,-11.2,66.8*,-0.9,-6.1
O=C(OC1CCCC1)c1ccc(Cl)cc1Cl,-12.8,.,.,-2.8,.
Nc1cc(N)nc(SCC(=O)c2ccccc2)n1,37.0,98.7*,42.0,2.4,1.7
COc1ccc(N(CC(=O)Nc2ccccc2C(F)(F)F)C2=NC3CS(=O)(=O)CC3S2)cc1 (stereo not given),3.5,97.2*,17.6,11.5,0.8
CSCC[C@H](NC(=O)N1CCn2c1nc1ccccc12)C(=O)NCc1ccccc1,1.4,-15.9,18.4,-2.3,-1.3
CCCC(=O)NC(=S)Nc1cccc2c(O)cccc12,26.2,90.9*,38.5,-3.7,-1.1
FC(F)(F)c1cccc(NC(=S)NCCc2ccccn2)c1,-9.3,77.4*,10.5,-7.4,-13.0
FC(F)(F)c1cccc(Cc2noc(CN3CCCC(OCc4ccccn4)C3)n2)c1 (stereo not given),-2.2,.,64.2*,-10.2,-2.6
O=C1CN(C(=O)COC(=O)CCS(=O)(=O)c2ccccc2Cl)c2ccccc2N1,-11.9,0.7,.,2.3,.
CN(C)CCSc1nc(N)c2c3c(sc2n1)CN(C)CC3,26.2,98.7*,43.5,4.5,-7.8
c1ccc(CCc2nn3c(Cn4cnc5ccccc54)nnc3s2)cc1,58.9,-6.6,69.3*,-5.3,-2.7
COc1ccc(Cc2nnc(NC(=O)c3ccc(OC)c(OC)c3)s2)cc1,-18.0,-7.5,.,-2.2,-7.4
COc1ccc(NC2CCCN(C(=O)CSc3ccncc3)C2)cc1 (stereo not given),1.1,99.1*,.,0.7,8.9
C[C@H](O)[C@@H]1C(=O)N2CCc3ccc(N4CCN(C)CC4)cc3[C@@H]2C[C@@H]1N(C)C(=O)c1ccco1,4.1,.,.,14.5,.
SMILES,PfGluPho inh,ALR inh,PHOSPHO1 inh,Cardio protect,PfM18AAP inh
CCCCc1cc(=O)oc2cc(OCC(=O)Nc3cccnc3)c(Cl)cc12,-0.7,-3.0,22.6,-17.6,-14.1
Cc1nc2ccccc2c(=O)n1/N=C/c1c(O)ccc2oc3c(c12)CCCC3,4.8,-19.5,14.5,100.1*,-2.2
CCn1c(SCc2nc3cc(OC)c(OC)cc3c(=O)[nH]2)nc2ccccc21,-9.6,2.4,60.0*,46.3,0.7
Cc1ccc(SC(CC(=O)c2ccc(F)cc2)C(=O)O)cc1 (stereo not given),-13.8,.,5.5,9.6,-81.8
CN1CCN(C(=O)CNC(=O)c2cccs2)CC1,4.9,-28.9,.,-0.9,.
CCN(CC)CCn1c2c(c(SCC(=O)Nc3nc(C)cs3)nc1=O)CCCC2,2.1,98.0*,.,2.3,.
COc1cccc(/C=N/n2c(C)nc3ccccc32)c1OC,0.6,-4.0,-3.2,4.4,-3.5
